In the supplement of paper PMC10849652:
Of roughly 8,800 targets only a part is listed; those with a hit were picked by preference. About 0.5% of all pairs of compound and target were hits. Unmarked numbers belong to inactive results.

Legend:
Assay in all cases: log2 fold change, soluble protein after heating vs DMSO (PISA); higher = thermal stabilisation; K562 lysate, 10 uM; active = over 0.2 and 3.5 SD of the protein, either way, in both replicates (recomputed)
[1] = compound: CC(=O)c1cnc2ccc(-c3cc(Cl)c(O)c(Cl)c3)nc2c1N[C@H]1CC[C@H](CN(C)C)CC1
In short: (§1)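 Following dounce homogenisation of K562 pellets in PBS pH 7.4 with 1 mM MgCl2, crude extract at 1 mg/mL protein was incubated for 30 min with 10 μM compound. Aliquots were then heated for 3 min over 48°C-58°C and pooled, NP-40 was added to 0.5% at 4°C, and soluble protein was recovered as the supernatant at 21,000xg for 90 min. Channel-sum-equalised TMTpro 16plex LC-MS/MS quantified this protein. Each value, from duplicates, is a log-two fold change in thermal stability relative to solvent controls.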

[2] = compound: CC(C)C1=C2N=C(C=C(N2N=C1)NCC3=CC=CC=C3)NCCCCCCN
In short: as §1

[3] = compound: CC1=C(C(CC(=O)N1)C2=CC=C(C=C2)C(F)(F)F)C(=O)NC3=C(C=C4C(=C3)C=NN4)F
In short: as §1

[4] = compound: CC1=CC=C(C=C1)SC2=C3C=C(SC3=CN=C2)C(=O)N
In short: as §1

vemurafenib = compound: CCCS(=O)(=O)Nc1ccc(F)c(C(=O)c2c[nH]c3ncc(-c4ccc(Cl)cc4)cc23)c1F [vemurafenib]
In short: as §1

[5] = compound: CCCS(=O)(=O)Nc1ccc(F)c(C(=O)c2c[nH]c3ncc(Cl)cc23)c1F
In short: as §1

volasertib = compound: CC[C@@H]1C(=O)N(C)c2cnc(Nc3ccc(C(=O)N[C@H]4CC[C@H](N5CCN(CC6CC6)CC5)CC4)cc3OC)nc2N1C(C)C [volasertib]
In short: as §1

[6] = compound: CCn1cc(-c2ccnc3[nH]c(-c4cccc(CN(C)C)c4)cc23)c(-c2ccc(NC(=O)N(C)C)cc2)n1
In short: as §1

[7] = compound: CN1CCC(CNc2ccc3ncc(-c4cccc(OC(F)(F)F)c4)n3n2)CC1
In short: as §1

ibrutinib = compound: C=CC(=O)N1CCC[C@@H](n2nc(-c3ccc(Oc4ccccc4)cc3)c3c(N)ncnc32)C1 [ibrutinib]
In short: as §1

[8] = compound: CC1=C(C2=C(C=C1)C(=O)C3=CC=CC=C3N2CCCN)C
In short: as §1

barasertib = compound: CCN(CCCOc1ccc2c(Nc3cc(CC(=O)Nc4cccc(F)c4)[nH]n3)ncnc2c1)CCOP(=O)(O)O [barasertib]
In short: as §1

[9] = compound: CC1=C(C=C(C=C1)NC(=O)C2=CC(=CC=C2)C(C)(C)C#N)NC3=CC4=C(C=C3)N=CN(C4=O)C
In short: as §1

saracatinib = compound: CN1CCN(CCOc2cc(OC3CCOCC3)c3c(Nc4c(Cl)ccc5c4OCO5)ncnc3c2)CC1 [saracatinib]
In short: as §1

sotrastaurin = compound: CN1CCN(c2nc(C3=C(c4c[nH]c5ccccc45)C(=O)NC3=O)c3ccccc3n2)CC1 [sotrastaurin]
In short: as §1

ralimetinib = compound: CC(C)(C)Cn1c(N)nc2ccc(-c3[nH]c(C(C)(C)C)nc3-c3ccc(F)cc3)nc21 [ralimetinib]
In short: as §1

[10] = compound: CC(C)(O)CC(=O)NCCn1ccc2ncnc(Nc3ccc(Oc4cccc(C(F)(F)F)c4)c(Cl)c3)c21
In short: as §1

[11] = compound: CC1=C(C=C(C=C1)NC(=O)C2=CC(=CC=C2)N(C)C)NC(=O)C3=CC=C(C=C3)O
In short: as §1

[12] = compound: CCn1c(C(=O)N(C2CC2)C2CC2)cc2c3c(ncn3C)c(Nc3cc(C)n(C)n3)nc21
In short: as §1

[13] = compound: CC[C@@H]1C(=O)N(C)c2cnc(Nc3ccc(C(=O)NC4CCN(C)CC4)cc3OC)nc2N1C1CCCC1
In short: as §1

Chain of UniProt Q8IZP0 (Q8IZP0 whole entry, looked up): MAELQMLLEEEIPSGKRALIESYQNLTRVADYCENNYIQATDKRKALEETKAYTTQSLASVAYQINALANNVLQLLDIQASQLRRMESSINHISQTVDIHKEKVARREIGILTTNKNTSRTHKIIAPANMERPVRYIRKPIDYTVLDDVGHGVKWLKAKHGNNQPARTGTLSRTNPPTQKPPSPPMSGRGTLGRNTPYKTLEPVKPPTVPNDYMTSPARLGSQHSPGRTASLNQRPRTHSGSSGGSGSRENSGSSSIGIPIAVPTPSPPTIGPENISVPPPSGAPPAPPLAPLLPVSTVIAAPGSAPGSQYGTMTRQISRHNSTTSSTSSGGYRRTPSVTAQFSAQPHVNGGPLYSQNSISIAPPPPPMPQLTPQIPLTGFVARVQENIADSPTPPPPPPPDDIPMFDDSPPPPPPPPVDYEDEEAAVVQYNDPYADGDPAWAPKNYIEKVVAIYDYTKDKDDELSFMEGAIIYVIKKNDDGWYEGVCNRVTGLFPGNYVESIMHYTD
Chain of UniProt Q92685 (Q92685 whole entry, looked up): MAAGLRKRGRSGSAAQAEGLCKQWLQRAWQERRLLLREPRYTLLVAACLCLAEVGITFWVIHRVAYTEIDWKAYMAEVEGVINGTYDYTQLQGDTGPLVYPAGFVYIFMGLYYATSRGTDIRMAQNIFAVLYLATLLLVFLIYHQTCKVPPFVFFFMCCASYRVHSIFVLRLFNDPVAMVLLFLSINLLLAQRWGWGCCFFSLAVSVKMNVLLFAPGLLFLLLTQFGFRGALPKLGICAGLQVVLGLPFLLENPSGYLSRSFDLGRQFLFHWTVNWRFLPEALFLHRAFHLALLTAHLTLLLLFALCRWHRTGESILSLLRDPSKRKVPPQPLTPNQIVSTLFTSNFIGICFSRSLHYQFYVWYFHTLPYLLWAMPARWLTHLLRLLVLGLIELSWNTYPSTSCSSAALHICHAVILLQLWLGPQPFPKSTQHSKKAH
Chain of UniProt O14617 (O14617 whole entry, looked up): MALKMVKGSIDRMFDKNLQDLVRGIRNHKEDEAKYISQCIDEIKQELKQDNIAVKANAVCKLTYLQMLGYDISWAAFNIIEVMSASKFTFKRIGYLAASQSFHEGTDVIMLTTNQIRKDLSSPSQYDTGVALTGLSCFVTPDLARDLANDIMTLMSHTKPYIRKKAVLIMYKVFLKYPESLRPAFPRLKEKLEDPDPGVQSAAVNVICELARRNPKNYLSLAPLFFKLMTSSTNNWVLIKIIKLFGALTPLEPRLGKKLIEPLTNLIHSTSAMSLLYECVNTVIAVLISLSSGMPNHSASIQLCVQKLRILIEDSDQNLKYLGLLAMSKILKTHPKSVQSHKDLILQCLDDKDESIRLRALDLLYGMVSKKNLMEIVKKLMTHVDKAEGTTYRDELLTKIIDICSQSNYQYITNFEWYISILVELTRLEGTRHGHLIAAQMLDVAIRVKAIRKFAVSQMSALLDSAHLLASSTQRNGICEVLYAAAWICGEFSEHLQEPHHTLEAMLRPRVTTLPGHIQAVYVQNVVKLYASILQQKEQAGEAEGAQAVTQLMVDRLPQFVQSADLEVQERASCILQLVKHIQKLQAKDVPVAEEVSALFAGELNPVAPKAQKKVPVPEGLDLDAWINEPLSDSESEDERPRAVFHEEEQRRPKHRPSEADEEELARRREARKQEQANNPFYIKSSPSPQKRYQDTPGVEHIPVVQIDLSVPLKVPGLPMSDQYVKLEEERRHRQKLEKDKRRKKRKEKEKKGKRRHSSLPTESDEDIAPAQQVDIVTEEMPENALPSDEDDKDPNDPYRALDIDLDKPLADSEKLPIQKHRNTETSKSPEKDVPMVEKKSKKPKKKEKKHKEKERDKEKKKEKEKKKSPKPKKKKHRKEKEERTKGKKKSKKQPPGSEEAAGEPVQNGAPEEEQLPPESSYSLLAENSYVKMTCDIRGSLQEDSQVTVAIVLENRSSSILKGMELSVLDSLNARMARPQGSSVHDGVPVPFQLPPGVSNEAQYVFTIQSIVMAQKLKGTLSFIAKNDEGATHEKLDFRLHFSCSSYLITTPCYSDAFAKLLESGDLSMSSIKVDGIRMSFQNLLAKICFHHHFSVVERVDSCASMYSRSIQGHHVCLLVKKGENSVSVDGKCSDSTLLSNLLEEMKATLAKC
Chain of UniProt Q9P1F3 (Q9P1F3 whole entry, looked up): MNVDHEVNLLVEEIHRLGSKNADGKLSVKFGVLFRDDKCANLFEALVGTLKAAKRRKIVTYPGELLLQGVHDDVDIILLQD
Chain of UniProt Q9BTT0 (Q9BTT0 whole entry, looked up): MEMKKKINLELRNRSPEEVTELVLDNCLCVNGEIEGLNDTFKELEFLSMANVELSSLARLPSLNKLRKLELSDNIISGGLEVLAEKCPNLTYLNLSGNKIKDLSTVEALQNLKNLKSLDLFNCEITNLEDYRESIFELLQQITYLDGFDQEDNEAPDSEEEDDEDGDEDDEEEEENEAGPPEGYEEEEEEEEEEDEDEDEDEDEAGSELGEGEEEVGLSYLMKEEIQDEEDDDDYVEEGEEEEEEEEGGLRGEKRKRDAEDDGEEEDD
Chain of UniProt Q9BXX2 (Q9BXX2 whole entry, looked up): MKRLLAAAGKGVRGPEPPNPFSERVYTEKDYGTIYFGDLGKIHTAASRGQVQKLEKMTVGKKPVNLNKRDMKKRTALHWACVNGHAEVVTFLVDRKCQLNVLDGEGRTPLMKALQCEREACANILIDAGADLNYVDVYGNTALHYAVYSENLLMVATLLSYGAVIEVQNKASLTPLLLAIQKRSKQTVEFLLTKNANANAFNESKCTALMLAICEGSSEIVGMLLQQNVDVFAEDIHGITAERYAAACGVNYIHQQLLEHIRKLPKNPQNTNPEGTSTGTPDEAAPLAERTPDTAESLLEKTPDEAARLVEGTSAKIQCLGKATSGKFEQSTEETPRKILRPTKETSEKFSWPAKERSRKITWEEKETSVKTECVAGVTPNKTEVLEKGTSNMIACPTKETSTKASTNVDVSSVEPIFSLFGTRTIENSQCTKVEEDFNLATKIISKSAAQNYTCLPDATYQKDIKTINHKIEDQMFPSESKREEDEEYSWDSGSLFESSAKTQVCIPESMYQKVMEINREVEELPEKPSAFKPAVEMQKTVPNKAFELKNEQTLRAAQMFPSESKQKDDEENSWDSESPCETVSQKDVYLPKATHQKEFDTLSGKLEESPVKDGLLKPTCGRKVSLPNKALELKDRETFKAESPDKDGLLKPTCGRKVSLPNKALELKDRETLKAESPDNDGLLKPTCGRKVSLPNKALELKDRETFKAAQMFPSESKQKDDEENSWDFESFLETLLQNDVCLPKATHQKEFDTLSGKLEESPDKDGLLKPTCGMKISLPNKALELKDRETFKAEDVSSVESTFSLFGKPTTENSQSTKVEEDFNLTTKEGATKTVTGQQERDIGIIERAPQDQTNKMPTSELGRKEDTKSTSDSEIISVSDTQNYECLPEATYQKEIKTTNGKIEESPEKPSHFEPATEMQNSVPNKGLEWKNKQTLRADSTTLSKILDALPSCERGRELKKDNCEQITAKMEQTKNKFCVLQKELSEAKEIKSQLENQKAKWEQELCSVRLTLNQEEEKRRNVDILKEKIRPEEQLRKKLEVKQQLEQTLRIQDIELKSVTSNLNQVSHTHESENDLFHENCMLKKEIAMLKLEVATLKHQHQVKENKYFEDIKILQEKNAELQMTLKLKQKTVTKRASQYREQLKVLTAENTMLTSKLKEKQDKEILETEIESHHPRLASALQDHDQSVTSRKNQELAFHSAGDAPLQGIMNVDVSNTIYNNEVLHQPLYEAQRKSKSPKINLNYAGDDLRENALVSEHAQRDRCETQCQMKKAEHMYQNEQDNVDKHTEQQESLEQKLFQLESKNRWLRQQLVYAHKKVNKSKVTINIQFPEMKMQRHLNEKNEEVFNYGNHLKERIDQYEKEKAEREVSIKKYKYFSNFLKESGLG
Chain of UniProt Q8N302 (Q8N302 whole entry, looked up): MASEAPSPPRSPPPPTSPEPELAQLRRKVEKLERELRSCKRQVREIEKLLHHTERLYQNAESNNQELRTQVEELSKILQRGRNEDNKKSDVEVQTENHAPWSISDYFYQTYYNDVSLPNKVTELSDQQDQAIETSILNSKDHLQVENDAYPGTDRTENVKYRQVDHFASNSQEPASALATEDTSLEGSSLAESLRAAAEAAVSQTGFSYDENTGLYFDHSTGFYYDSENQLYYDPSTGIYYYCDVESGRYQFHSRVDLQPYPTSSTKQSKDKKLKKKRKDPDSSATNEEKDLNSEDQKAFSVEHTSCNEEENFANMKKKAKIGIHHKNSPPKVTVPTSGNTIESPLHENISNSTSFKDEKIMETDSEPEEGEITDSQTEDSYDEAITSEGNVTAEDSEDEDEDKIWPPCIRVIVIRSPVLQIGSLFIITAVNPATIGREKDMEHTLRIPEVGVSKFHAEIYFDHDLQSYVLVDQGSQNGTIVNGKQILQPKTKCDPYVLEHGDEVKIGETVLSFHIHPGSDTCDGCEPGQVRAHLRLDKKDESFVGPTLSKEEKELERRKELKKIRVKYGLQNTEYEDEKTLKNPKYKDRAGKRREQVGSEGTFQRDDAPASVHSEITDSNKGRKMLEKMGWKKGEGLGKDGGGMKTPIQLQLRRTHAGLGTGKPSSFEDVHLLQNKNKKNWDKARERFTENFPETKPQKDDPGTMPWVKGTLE
Chain of UniProt Q9BT30 (Q9BT30 whole entry, looked up): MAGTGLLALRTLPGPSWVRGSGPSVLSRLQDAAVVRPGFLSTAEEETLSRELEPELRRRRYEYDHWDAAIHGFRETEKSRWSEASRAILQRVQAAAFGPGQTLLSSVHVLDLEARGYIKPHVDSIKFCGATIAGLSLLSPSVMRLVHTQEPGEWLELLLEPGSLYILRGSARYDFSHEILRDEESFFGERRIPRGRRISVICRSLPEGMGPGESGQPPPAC

| Target | log2 fold change [1] | log2 fold change [2] | log2 fold change [3] | log2 fold change [4] | log2 fold change (vemurafenib) | log2 fold change [5] | log2 fold change (volasertib) | log2 fold change [6] | log2 fold change [7] | log2 fold change (ibrutinib) | log2 fold change [8] | log2 fold change (barasertib) | log2 fold change [9] | log2 fold change (saracatinib) | log2 fold change (sotrastaurin) | log2 fold change (ralimetinib) | log2 fold change [10] | log2 fold change [11] | log2 fold change [12] | log2 fold change [13] |
| --- | --- | --- | --- | --- | --- | --- | --- | --- | --- | --- | --- | --- | --- | --- | --- | --- | --- | --- | --- | --- |
| AP3D1 isoform 2 (UniProt O14617) | -0.085 | 0.09 | 0.127 | 0.053 | 0.002 | -0.085 | -0.012 | -0.231 | 0.058 | – | – | – | – | – | – | – | – | – | – | – |
| ACVR1 (UniProt Q04771) | – | – | -0.152 | – | – | – | – | -0.244 | 0.815 (active) | -0.047 | -0.02 | -0.115 | – | – | – | – | – | – | – | – |
| ABRACL (UniProt Q9P1F3) | -0.179 | 0.001 | -0.112 | 0.015 | – | -0.074 | -0.001 | 0.156 | 0.053 | 0.109 | 0.142 | 0.06 | 0.051 | 0.134 | 0 | – | – | – | – | – |
| ALDH3A1 (UniProt P30838) | -0.197 | 0.04 | – | -0.119 | – | 0.014 | 0.035 | -0.618 | 0.216 | – | 1.23 (active) | – | 0.432 | 1.2 (active) | -0.007 | -0.274 | -0.259 | -0.001 | -0.399 | – |
| ACAT1, A0A5F9ZHJ0 | – | – | -0.106 | – | – | – | – | -0.006 | 0.081 | – | – | – | – | – | – | 0.034 | -0.129 | 0.013 | -0.131 | – |
| ALG13 isoform 2 (UniProt Q9NP73) | – | – | 0.03 | – | – | – | – | 0.016 | -0.098 | – | – | – | – | – | – | – | – | – | – | – |
| ABI1 isoform 6 (UniProt Q8IZP0) | -0.034 | – | – | -0.028 | – | -0.219 | 0.026 | – | – | – | – | – | – | – | – | – | – | – | – | 0.248 |
| ALKBH7 (UniProt Q9BT30) | – | -0.085 | 0.256 | – | – | – | – | 0.233 | -0.2 | – | -0.012 | – | 0.077 | -0.012 | -0.016 | 0.116 | 0.09 | 0.019 | 0.072 | -0.031 |
| ANKRD30B (UniProt Q9BXX2) | -0.086 | 0.038 | -0.098 | -0.167 | 0.136 | 0.024 | 0.003 | -0.755 (active) | 0.281 | -0.063 | -0.064 | 0.047 | – | 0.04 | – | -0.007 | -0.16 | 0.024 | -0.055 | 0.012 |
| ALKBH1 (UniProt Q13686) | – | 0.008 | -0.003 | – | 0.069 | – | – | 0.015 | -0.072 | – | -0.102 | – | – | -0.037 | – | 0.095 | -0.1 | 0.093 | -0.043 | -0.05 |
| ARMCX5 (UniProt Q6P1M9) | -0.018 | -0.004 | -0.047 | -0.093 | 0 | 0.032 | -0.012 | -0.099 | -0.03 | 0.04 | 0.053 | 0.007 | – | 0.043 | – | 0.012 | 0.013 | -0.049 | -0.027 | -0.034 |
| ANXA2 (UniProt H0YL33) | -0.167 | -0.353 | 0.033 | -0.144 | – | 0.012 | 0.136 | 0.643 (active) | -0.416 | 0.235 | 0.025 | 0.37 | -0.211 | 0.088 | 0.214 | -0.076 | 0.129 | 0.005 | 0.012 | – |
| ARHGEF2 (UniProt V9GYF0) | 0.02 | – | -0.055 | -0.07 | -0.013 | 0.05 | -0.022 | – | – | – | -0.011 | – | – | -0.114 | – | -0.041 | -0.126 | 0.008 | 0.11 | 0.022 |
| AIMP2 isoform 2 (UniProt Q13155) | 0.064 | – | – | 0 | – | -0.134 | 0.047 | – | – | -0.28 | – | 0.038 | 0.089 | – | 0.014 | 0.061 | -0.036 | 0.023 | -0.027 | – |
| ARL13B (UniProt Q3SXY8) | -0.033 | 0.081 | – | 0.077 | -0.075 | -0.039 | 0.065 | 0.325 | -0.246 | -0.001 | -0.002 | -0.041 | 0.047 | 0.007 | 0.117 | 0.058 | -0.032 | -0.068 | -0.043 | – |
| ANP32E isoform 3 (UniProt Q9BTT0) | – | – | – | – | 0.034 | – | – | -0.724 (active) | 0.468 | -0.065 | – | -0.086 | – | – | – | – | – | – | – | -0.026 |
| ALG3 (UniProt Q92685) | 0.03 | -0.278 | – | 0.03 | 0.084 | -0.011 | 0.01 | -0.371 | 0.06 | -0.163 | 0.014 | 0.031 | -0.024 | 0.068 | 0.029 | -0.007 | -0.032 | 0.042 | 0.032 | 0.012 |
| ADAM17 (UniProt P78536) | – | -0.056 | 0.16 | – | 0.071 | – | – | 0.065 | 0.001 | 0.037 | -0.029 | -0.184 | -0.013 | -0.011 | 0.002 | -0.012 | -0.032 | -0.027 | -0.027 | -0.151 |
| AGGF1 (UniProt Q8N302) | 0.077 | -0.017 | -0.011 | -0.341 | 0.112 | -0.043 | -0.06 | -0.43 (active) | 0.175 | 0.034 | – | 0.115 | 0.034 | – | 0.025 | -0.014 | -0.023 | -0.04 | 0.001 | 0.084 |
| AMDHD2 (UniProt Q9Y303) | – | – | – | – | -0.128 | – | – | -0.116 | 0.052 | – | – | – | 0.014 | – | 0.047 | – | – | – | – | – |
| ADD1 isoform 4 (UniProt P35611) | 0.003 | 0.056 | – | -0.341 | 0.061 | -0.003 | 0.061 | -0.61 | 0.397 | 0.214 | 0.004 | -0.089 | – | 0.083 | – | -0.104 | -0.356 | 0.017 | -0.345 | 0.164 |
| ABCA3 (UniProt Q99758) | -0.002 | -0.023 | – | 0.128 | 0.114 | -0.044 | 0.089 | -0.086 | 0.051 | -0.036 | -0.112 | 0.057 | 0.062 | -0.05 | 0.031 | -0.041 | -0.13 | -0.028 | -0.163 | -0.009 |
| AP5B1 (UniProt Q2VPB7) | -0.037 | 0.011 | 0.021 | -0.006 | – | 0.062 | 0.011 | 0.002 | 0.045 | 0.112 | -0.067 | 0.035 | -0.08 | -0.014 | -0.062 | -0.04 | -0.072 | 0.036 | 0.001 | 0.066 |
